Bioassay records from PubChem.
CtBP-E1A blk: inhibitors of CtBP/E1A interaction. AlphaScreen GST-E1A/His-CtBP binding, 1536-well; hits give low values. hit rate 0.49% among 340,000. activity change, % (test concentration not listed). AID 651724; in the data active = activity change below about -65%; inconclusive = mostly about -30% to -63%; note: % is set by controls: 0 for no effect and ±100 for the full control effect
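Steps: dispense buffer (Tris pH 8.0, NaCl 300 mM, TCEP 1 mM, BSA, Tween 20); add 5X protein mix (GST-E1A, His-CtBP, 125 nM each); pin 23 nL compound; 2 h at 37 °C, dark; add 5X beads (50 ug/mL); 1 h; read.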
p53 reactivator: re-activators of mutant p53; H1299 p53-A138V BP100-luciferase reporter, luminescence, 24 h; Potency, µM (highest dose often 92.2 µM), for inactives: at the highest dose activity change, positive = activation, most hits filed as activators; hit rate 0.063% among 320,000; AID 504706; note: potency is the fitted concentration of half-maximal effect; % of control where 0% means no effect; nearly all actives have a fitted effect of over 45% in size
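H1299 (p53-null), stable ts p53-A138V + BP100-Luc; 1000 cells/well, Opti-MEM/10% FBS; cpd 4 pt, 1:5; 24 h, 37 deg C, 5% CO2; detection reagent 10 min RT; luminescence.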
Gal4-VP16 FLuc: counter-screen for ROR gamma inhibitors: Gal4-VP16 reporter; hit rate 3.5% among 310,000; Drosophila S2 Gal4-VP16 UAS-luciferase, luminescence, 20 h; AID 2546; Potency, µM (doses to about 53.6 µM), for inactives: at the highest dose activity, negative = inhibition, actives largely listed as inhibitors;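 note: Gal4-VP16 expression switched on by copper sulfate through the metallothionein promoter; potency is the fitted concentration of half-maximal effect; % is set by controls: 0 for no effect and ±100 for the full control effect; nearly all actives have a fitted effect of over 50% in size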
Six1-Eya2 inh: Six1/Eya2 interaction inhibition; AlphaScreen GST-Six1/His-Eya2 binding, biochemical; hits give low values; activity change, % (test concentration not listed); Q15475+O00167; AID 651725; hit rate 0.56% among 360,000; in the data active = activity change below about -65%; inconclusive = mostly about -30% to -63%; note: % is set by controls: 0 for no effect and ±100 for the full control effect
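Homogeneous AlphaScreen proximity assay pairing GST-Six1 with His-tagged Eya2 (added as 5X mix: 250 nM and 500 nM) in 50 mM Tris pH 8.0, 300 mM NaCl, 1 mM TCEP. Glutathione donor and nickel acceptor beads; 1 h, 37 °C, dark.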
RORgamma inh: inhibitors of mouse ROR gamma transcriptional activity; Potency, µM (titrated, usually from 53.6 µM), without a hit: at the highest dose activity change, negative = inhibition, usual class: inhibitors; AID 2551; Drosophila S2 Gal4-RORgamma UAS-luciferase reporter, 20 h; hit rate 5.4% among 310,000; note: potency is the fitted concentration of half-maximal effect; % is set by controls: 0 for no effect and ±100 for the full control effect; nearly all actives have a fitted effect of over 60% in size
Target sequence (P51450 whole entry, looked up, the tested form may be a part): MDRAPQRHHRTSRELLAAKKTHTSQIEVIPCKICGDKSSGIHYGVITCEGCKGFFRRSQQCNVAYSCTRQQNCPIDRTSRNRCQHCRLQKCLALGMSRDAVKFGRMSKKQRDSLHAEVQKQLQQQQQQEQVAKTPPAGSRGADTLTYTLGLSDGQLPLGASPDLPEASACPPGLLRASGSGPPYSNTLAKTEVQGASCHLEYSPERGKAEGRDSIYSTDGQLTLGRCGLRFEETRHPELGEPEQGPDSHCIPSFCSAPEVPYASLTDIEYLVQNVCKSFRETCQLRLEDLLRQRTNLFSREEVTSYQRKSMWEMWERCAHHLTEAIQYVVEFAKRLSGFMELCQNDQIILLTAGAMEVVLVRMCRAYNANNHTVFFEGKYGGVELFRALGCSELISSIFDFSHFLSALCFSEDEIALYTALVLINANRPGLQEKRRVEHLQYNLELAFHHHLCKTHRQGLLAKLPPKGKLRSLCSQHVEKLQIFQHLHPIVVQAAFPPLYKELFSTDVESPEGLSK
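Read-out: Photinus luciferase luminescence; inhibitors lower reporter signal. Insect Schneider cells with Gal4-ROR gamma fusion under metallothionein promoter, UAS reporter; 700 uM final copper sulfate induction, 20 hr, ambient temperature.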
An asterisk follows results filed as active; ? = inconclusive; . = not tested or not shown; [ ] = another dose, or the depositor's remark. A selection: hits, their analogues and other compounds. The true share with any hit is near 5.4%. Unless noted, calls come from the whole dose curve; as a rule, active = well fitted curve in the direction sought with a large enough effect; inconclusive = small, poorly fitted or top-dose-only effect, or another doubt; inactive = no such curve, though single readings can be large; an effect the other way counts as inactive or inconclusive.

SMILES	CtBP-E1A blk	p53 reactivator	Gal4-VP16 FLuc	Six1-Eya2 inh	RORgamma inh
CCCCCCn1nc(C(=O)Nc2nc3c(s2)CCCC3)c2ccccc2c1=O	-3	-2%	-21%	-2	10µM*
O=C(CN1CCCCCC1)N/N=C/c1ccc2ccccc2c1	.	.	-15%	-8	-24%
CC1(C(=O)Nc2nnc(SCc3ccccc3)s2)Cc2ccccc2C(=O)O1 (configuration not stated)	-6	-6%	-11%	-2	10µM*
NC(=O)c1ccccc1N/C=C/C(=O)c1ccco1	-4	?	-9%	2	-20%
CC1CCc2c(sc(NC(=S)NC(=O)c3ccccc3)c2C#N)C1 (configuration not stated)	6	12%	-7%	6	-45%
CCC(CC)c1nnc(NC(=O)Oc2ccccc2)s1	58	13%	0%	24	-3%
COc1cccc(/C=N\NC(=O)Cn2nnc3ccccc32)c1O	-93*	12%	3.2µM*	-93*	1.3µM*
O=C1OC(Nc2cc(Br)cc3cccnc23)c2ccccc21 (configuration not stated)	-2	-9%	11µM*	0	?
O=C(NC(=S)Nc1ccccc1Br)C1CC1	-11	.	.	3	.
NC(=O)CSc1nnc(-c2cccs2)n1Cc1ccco1	-1	1%	-12%	-4	22%
N=C1N(/N=C/c2ccccc2)C(=Nc2ccccc2)C(=S)N1c1ccccc1	2	?	5µM*	1	4.5µM*
Cc1nc2ccc(NS(=O)(=O)c3ccc4c(c3)OCCO4)cc2s1	14	4%	8.9µM*	-2	?
Cc1nc2ccc(-c3nc4ccc(N)cc4[nH]3)cc2[nH]1	-17	-2%	8.9µM*	-6	11µM*
COc1ccc(CCNc2ncnc3c2[nH]c2cc(OC)c(OC)cc23)cc1OC	-29	-2%	?	?	?
Cc1nc(NC(=S)NC(=O)COc2ccccc2Cl)ccc1Br	4	-6%	7.1µM*	12	7.1µM*
c1cn(-c2cc(-c3ccc4c(c3)OCO4)ncn2)cn1	.	.	-9%	.	-20%
Cc1c(CCC(=O)NCCCCCC(=O)O)c(=O)oc2cc3occ(-c4ccccc4)c3cc12	.	-7%	?	-68*	-9%
CCOc1ccc(-c2cc(CCCC(=O)Nc3cc(OC)ccc3OC)no2)cc1	-4	-5%	?	-3	?
Cc1ccc(SCC(c2ccccc2)N2CCN(C)CCC2=O)cc1 (configuration not stated)	.	.	-4%	.	-19%
Cc1ccc(C(=O)Cn2ncsc2=N)cc1	-1	13%	19%	-1	-32%
CCN=c1scc(C)n1/N=C/c1ccc(O)c(O)c1O	?	-4%	?	?	3.5µM*
O=C(CCl)N(c1ccccc1)c1c[nH]c2ccccc12	-1	-30%	?	-4	14µM*
CCCC(=O)NC(c1ccc2c(c1)OCO2)c1cc(Cl)c2cccnc2c1O (configuration not stated)	-78*	25%	1.3µM*	-77*	1.4µM*
CCOC(=O)c1nn(-c2ccc(C)cc2)c(=O)cc1OCC(=O)N1CCN(c2ccccc2)CC1	-5	3%	.	2	.
COc1ccc(C(N)c2csc(Nc3ccc(S(C)(=O)=O)cc3)n2)cc1 (configuration not stated)	-8	.	.	7	.
SMILES	CtBP-E1A blk	p53 reactivator	Gal4-VP16 FLuc	Six1-Eya2 inh	RORgamma inh
CCCCn1c(SC(C)C(N)=O)nc2cc(C(=O)OC)ccc2c1=O (configuration not stated)	7	-10%	-14%	6	14µM*
CC1(C)O[C@@H]2C[C@H]3[C@@H]4CCC5=CC(=O)C=C[C@]5(C)[C@@]4(F)[C@@H](O)C[C@]3(C)[C@]2(C(=O)CO)O1	5	3%	3%	1	?
CCOC(=O)N1C(COCc2ccccc2)C=CCS1(=O)=O (configuration not stated)	.	.	-1%	.	16%
Cc1ccsc1/C=N/Nc1ccc(C(=O)O)cc1	.	-12%	0.22µM*	1	1.1µM*
COc1ccc(/C=N/NC(=O)c2nnn(-c3nonc3N)c2-c2cccc(OC)c2)cc1	1	-6%	-5%	-4	-6%
COc1cc(/C=C/C(=O)c2ccc(C)c([N+](=O)[O-])c2)cc(OC)c1O	9	-2%	?	1	?
C=CCNC(=S)Nc1ccccc1	2	5%	?	5	-126%
CC(=O)NCCNc1ncnc2ccc(-c3ccccc3C#N)cc12	.	.	-14%	.	23%
COc1ccc(C(=O)Nc2nnc(S(=O)(=O)N(C)Cc3ccccc3)s2)cc1	.	19%	5%	6	5%
COc1cccc(C2=NNC(=NCc3ccccc3)SC2)c1	-21	4%	5%	-23	8.9µM*
CCN(CC)c1ccc(/C=N/Nc2ccc(C)cc2)c(O)c1	?	?	-5%	?	1%
COCCCN(C(=S)Nc1cc(Cl)cc(Cl)c1)C(C)c1ccncc1 (configuration not stated)	4	-12%	?	-4	?
Cc1noc(C)c1-c1cc(NCc2cccs2)ncn1	.	.	13%	.	-20%
CCOC(=O)C1=CCC(c2cccn2C(=O)OC(C)(C)C)N(S(=O)(=O)c2ccc(C)cc2)C1 (configuration not stated)	-11	.	.	-6	.
O=C(Cc1n[nH]c(=O)[nH]c1=O)N/N=C/c1c(O)ccc2ccccc12	-68*	3%	3%	-87*	30%
Cc1ccc(-c2nc(C3CCN(S(=O)(=O)c4ccc(C(F)(F)F)cc4)CC3)no2)cc1	7	1%	-11%	16	22%
COC(=O)C/C=C/C(C)C(OC)c1ccccc1Br (configuration not stated)	.	.	-6%[10 µM]	.	10%[10 µM]
COc1ccccc1Cn1c(=S)[nH]c2cc(C(=O)NC(C)C)ccc2c1=O	0	-7%	-10%	6	0%
Cc1ccc(C(O)(COC(=O)C(C)C)COC(=O)C(C)C)c(O)c1	8	9%	32µM*	1	-106%
COC(=O)Cn1c(CN2CCc3ccccc3C2)nc2c1c(=O)n(C)c(=O)n2C	-14	6%	5.6µM*	0	6%
FC(F)(F)c1nc(N2CCCC2)ncc1-c1nnnn1-c1ccc(Cl)cc1	18	3%	16µM*	16	-40%
CCC(C)NC(=S)Nc1ccccc1 (configuration not stated)	4	4%	?	7	5.6µM*
O=C(NCc1cccnc1)/C(=C\c1ccc(-c2ccc(Br)cc2)o1)S(=O)(=O)c1ccccc1	18	-39%	?	-9	?
Cn1c(CSc2nc3ccccc3s2)nc2ccccc21	1	?	?	-2	11µM*
COc1cccc(/C=N/NC(=O)CC(C)O)c1OC/C=C/c1ccccc1 (configuration not stated)	4	-1%	16µM*	-1	11µM*
O=C(N/N=C/c1ccccc1O)C1CC(=O)N(c2ccc(F)cc2)C1 (configuration not stated)	?	16%	6.3µM*	-70*	2.8µM*
COc1ccc(OC)c(-n2c(-c3cccc(O)c3)n[nH]c2=S)c1	5	1%	.	2	-22%[0.365 µM]
CCCCN=Cc1c(C)[nH]n(-c2ccccc2)c1=S	-6	-2%	2.5µM*	-15	0.63µM*
